Our source for the outcome and AC50 values is PubChem BioAssay (EPA / NIEHS).

Records with an inconclusive call do not appear. Calls of active or inactive are those of the source. The calls were made as follows, unless noted: active = hit-call score of the fitted dose curve at least 0.9, where 1 is the maximum; inactive = score below 0.9.

Assay [1] is described as follows: CCTE_Deisenroth_AIME_96WELL_CTox_Active: Cytotoxicity Assessment (CTOX) in CCTE's 96-well Estrogen Receptor Transactivation Assay with AIME metabolic competence (metabolism positive), Deisenroth Lab (AID 2284028; active = hit-call score of the fitted dose curve at least 0.9, where 1 is the maximum). A digest of the protocol:
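Cytotoxicity in VM7Luc4E2 breast cells after 24 h exposure to medium from a 2 h metabolic pre-incubation with induced rat hepatic S9 in alginate microspheres; fluorescent live-cell protease readout, 10-point series 0.002–200 uM, n=4.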

A short description of assay [2]: CCTE_Deisenroth_AIME_96WELL_CTox_Inactive: Cytotoxicity Assessment (CTOX) in CCTE's 96-well Estrogen Receptor Transactivation Assay without AIME metabolic competence (metabolism negative), Deisenroth Lab (AID 2284029; active = hit-call score of the fitted dose curve at least 0.9, where 1 is the maximum). A digest of the protocol: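 Cytotoxicity in VM7Luc4E2 breast cells was scored as loss of fluorescent signal from a live-cell protease substrate 24 h after exposure, using bidirectional curve fitting. Test media came from a 2 h metabolism-negative pre-incubation (alginate-water, no hepatic S9) of compounds at 0.002-200 uM, with at least four replicates.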

Assay [3] is described as follows: CCTE_Harrill_HTTr_Viability_MCF7: CCTE's 6-hour Cell Viability Assessment for the High-Throughput Transcriptomics (HTTr) Platform, in MCF-7 cells cultured in DMEM + 10% fetal bovine serum, Harrill Lab (AID 2284010). An outline of the steps:
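Eight-point concentration series, six-hour exposure. Propidium iodide exclusion imaged to assess membrane integrity as a cytotoxicity readout; bidirectional fitting was done with DMSO as negative control and activity baseline.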

Assay [4] in a line: CCTE_Harrill_HTTr_Apoptosis_MCF7: CCTE's 6-hour Apoptosis Assessment for the High-Throughput Transcriptomics (HTTr) Platform, in MCF-7 cells cultured in DMEM + 10% fetal bovine serum, Harrill Lab (AID 2284011). A digest of the protocol: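 MCF-7 cells in DMEM + 10% FBS exposed 6 h to chemicals over an eight-point dilution series. Caspase-3/7 activation imaged by high-content CellEvent Green staining; fitted bidirectionally versus DMSO.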

A short description of assay [5]: UKN5_HCS_SBAD2_neurite_outgrowth: University of Konstanz (UKN) Leist Lab Neurite Outgrowth Assay in human iPSC-derived immature Dorsal Root Ganglia Neurons (UKN5) (AID 2284070). The note with it: actives raise or lower the signal. A digest of the protocol:
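Neurite outgrowth is quantified as calcein-AM-labelled neurite area in human iPSC-derived peripheral neurons treated for 24 h, starting 1 h after plating in medium with CHIR99021 (1.5 uM), SU5402 (5 uM) and DAPT (5 uM).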

The nature of assay [6]: UKN2_HCS_IMR90_neural_migration: University of Konstanz (UKN) Leist Lab Neural Crest Cell Migration Assay in human induced IMR90 Pluripotent Stem Cells (UKN2) (AID 2284204). The following applies: actives raise or lower the signal. An outline of the steps: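 Using a 96-well stopper format with PLO/laminin/fibronectin coating, neural crest cells from iPSC migrate in cytokine-supplemented N2-S medium; after 24 h, chemicals are applied for a further 24 h, then cells are imaged after dye staining.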

Assay [7] is described as follows: IUF_NPC1b_proliferation_BrdU_72hr: Leibniz Research Institute for Environmental Medicine (IUF) 72-hour Neural Progenitor Cell Bromodeoxyuridine (BrdU) Proliferation Assay (NPC1b) (AID 2284207). An outline of the steps: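 Neural progenitor spheres of human fetal origin are treated for three days; BrdU added for the last 16 h is quantified by luminescence ELISA, with DMSO as baseline and EGF/FGF omission as positive control.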

Assay [8] is described as follows: IUF_NPC1a_proliferation_area_72hr: Leibniz Research Institute for Environmental Medicine (IUF) 72-hour Neural Progenitor Cell Proliferation Area Assay (NPC1a) (AID 2284208). An outline of the steps:
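Single 0.25–0.35 mm human fetal neural progenitor spheres in proliferation medium with EGF and FGF, exposed 72 h from plating without renewal at 37C, pH 7.2-7.6. Sphere area growth measured by automated phase-contrast imaging, relative to DMSO.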

Assay [9] in a line: UKN4_HCS_LUHMES_cell_viability: Viability Assessment in the University of Konstanz (UKN) Leist Lab Neurite Outgrowth Assay in human LUHMES cells (UKN4) (AID 2284232). A digest of the protocol: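 Measured in replated, 2-day-differentiated LUHMES cells treated 24 h; stained 30 min with H-33342 and calcein-AM before high-content imaging.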
A short description of assay [10]: UKN2_HCS_IMR90_cell_viability: Viability Assessment in the University of Konstanz (UKN) Leist Lab Neural Crest Cell Migration Assay in human induced IMR90 Pluripotent Stem Cells (UKN2) (AID 2284233).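 Also: viability of neural crest cells differentiated from IMR90 iPSC measured by calcein-AM fluorescence imaging; cells exposed to compound for 24 h after a 24 h migration phase.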 A digest of the protocol: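 cMINC format, iPSC-derived neural crest (IMR90); 24 h migration (EGF/FGF, N2-S), then 24 h toxicant. Calcein-AM/H-33342 stain 30 min; fluorescence intensity by HCS; DMSO-normalised, bidirectional fitting.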

A short description of assay [11]: IUF_NPC2c_oligodendrocyte_migration_120hr: Leibniz Research Institute for Environmental Medicine (IUF) 120-hour Neural Progenitor Cell Migration Assay for Oligodendrocyte Migration (NPC2c) (AID 2284297).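 Also: O4-positive oligodendrocyte migration distance divided by radial glia migration distance.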 A digest of the protocol:
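Human fetal neural progenitor spheres (0.3 mm) are plated on poly-D-lysine/laminin in N2 differentiation medium and exposed for 120 h, with half-medium renewal at day 3. Oligodendrocyte (O4+) migration distance comes from ICC imaging, normalised to radial glia migration.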

The nature of assay [12]: IUF_NPC2a_radial_glia_migration_120hr: Leibniz Research Institute for Environmental Medicine (IUF) 120-hour Neural Progenitor Cell Migration Assay for Radial Glia Migration (NPC2a) (AID 2284298). A digest of the protocol:
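Human fetal-cortex neural progenitor spheres (0.3 mm) plated on poly-D-lysine/laminin in N2 differentiation medium, exposed 120 h at 37C with half-medium renewal at day 3. Radial glia migration distance (um) measured from Hoechst-stained nuclei images; DMSO baseline.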

A short description of assay [13]: IUF_NPC2a_radial_glia_migration_72hr: Leibniz Research Institute for Environmental Medicine (IUF) 72-hour Neural Progenitor Cell Migration Assay for Radial Glia Migration (NPC2a) (AID 2284299). An outline of the steps: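 Spheres of human primary neural progenitors migrate on poly-D-lysine/laminin under compound exposure at 37C, 5% CO2. The 72 h radial glia migration distance comes from brightfield images, measured manually.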

Assay [14] is described as follows: IUF_NPC2b_neuronal_migration_120hr: Leibniz Research Institute for Environmental Medicine (IUF) 120-hour Neural Progenitor Cell Migration Assay for Neuron Migration (NPC2b) (AID 2284300). A digest of the protocol: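 0.3 mm hNPC spheres on poly-D-lysine/laminin in N2 differentiation medium exposed 120 h, half-medium refresh day 3; 7 concentrations, DMSO max 0.1%. Neuron (TUBB3) distance from sphere core by ICC imaging, normalised to radial glia migration.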

Assay [15] is described as follows: IUF_NPC3_neuronal_differentiation_120hr: Leibniz Research Institute for Environmental Medicine (IUF) 120-hour Neuronal Differentiation Assay (NPC3) (AID 2284301). An outline of the steps: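 Neuronal differentiation of primary human neural progenitors measured by high-content imaging: percent TUBB3+ of Hoechst+ nuclei within migrated area at 120 h, seven-point serial dilution plus solvent control, gain or loss relative to DMSO.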

Assay [16] is described as follows: IUF_NPC4_neurite_length_120hr: Leibniz Research Institute for Environmental Medicine (IUF) 120-hour Neuronal Morphology Assay for Neurite Length (NPC4) (AID 2284302). An outline of the steps: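 Neurons from differentiating human fetal neural progenitor spheres are scored for average neurite length after five days of compound exposure. Fitting uses DMSO as negative control.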

The nature of assay [17]: IUF_NPC5_oligodendrocyte_differentiation_120hr: Leibniz Research Institute for Environmental Medicine (IUF) 120-hour Oligodendrocyte Differentiation Assay (NPC5) (AID 2284304; active = hit-call score of the fitted dose curve at least 0.9, where 1 is the maximum;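 also: primary human fetal neural progenitor spheres plated to migrate and differentiate; share of O4-positive cells among Hoechst nuclei found by CNN image analysis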). An outline of the steps: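 Human fetal neural progenitor spheres (0.3 mm) plated on poly-D-lysine/laminin in N2 differentiation medium and exposed for 120 h at 7 concentrations, with half-medium renewal at day 3. O4-positive cells identified by CNN, expressed as percent of Hoechst nuclei.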

Assay [18] can be described thus: IUF_NPC4_neurite_area_120hr: Leibniz Research Institute for Environmental Medicine (IUF) 120-hour Neuronal Morphology Assay for Neurite Area (NPC4) (AID 2284305; active = hit-call score of the fitted dose curve at least 0.9, where 1 is the maximum). An outline of the steps: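 Endpoint at 120 h: automated imaging of TUBB3/Hoechst-stained differentiating human neural progenitor spheres, neurite area per neuron from skeletonization. DMSO solvent control, not above 0.1%, set the baseline; medium was half-replaced on day 3.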

A short description of assay [19]: IUF_NPC2-5_cytotoxicity_72hr: Cytotoxicity Assessment at 72 hours in the Leibniz Research Institute for Environmental Medicine (IUF) Neural Progenitor Cell Migration and Differentiation Assay for Cytotoxicity (NPC2-5) (AID 2284306; active = hit-call score of the fitted dose curve at least 0.9, where 1 is the maximum;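 also: LDH release into supernatant measured by resorufin fluorescence marking membrane damage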). A digest of the protocol:
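Primary human neural progenitor spheres migrate and differentiate on laminin. Compound is present from the start of differentiation, with DMSO kept at or below 0.1%. At 72 h, supernatant LDH is quantified fluorometrically, with values fitted in the positive direction.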

A short description of assay [20]: IUF_NPC2-5_cytotoxicity_120hr: Cytotoxicity Assessment at 120 hours in the Leibniz Research Institute for Environmental Medicine (IUF) Neural Progenitor Cell Migration and Differentiation Assay (NPC2-5) (AID 2284307; active = hit-call score of the fitted dose curve at least 0.9, where 1 is the maximum). A digest of the protocol: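 Human fetal (GW 16-19) neural progenitor spheres (0.3 mm) plated on poly-D-lysine/laminin in N2 differentiation medium, exposed 120 h with half-medium renewal at day 3; 7 concentrations plus solvent control, DMSO ≤0.1%. LDH release in supernatant read by resorufin fluorescence.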

Assay [21] can be described thus: IUF_NPC2-5_cell_number_120hr: Cell Number Assessment at 120 hours in the Leibniz Research Institute for Environmental Medicine (IUF) Neural Progenitor Cell Migration and Differentiation Assay (NPC2-5) (AID 2284308).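 Also: count of Hoechst-stained nuclei in migration zone around plated human neural progenitor spheres.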 A digest of the protocol:
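Human fetal neural progenitor spheres (0.3 mm) plated on poly-D-lysine/laminin in N2 differentiation medium, exposed five days across 7 concentrations with half-medium refresh at day 3. Hoechst-positive nuclei counted in migration area at 120 h, relative to DMSO.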

Assay [22] is described as follows: IUF_NPC2-5_viability_120hr: Viability Assessment at 120 hours in the Leibniz Research Institute for Environmental Medicine (IUF) Neural Progenitor Cell Migration and Differentiation Assay (NPC2-5) (AID 2284312). An outline of the steps: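 Human fetal (GW 16-19) neural progenitor spheres of 0.3 mm were plated on poly-D-lysine/laminin in N2 differentiation medium and exposed from day 0 for 120 h, with half-medium refresh at day 3. Viability was read as alamar blue resazurin-to-resorufin fluorescence against DMSO.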

Assay [23] is described as follows: IUF_NPC1_cytotoxicity_72hr: Cytotoxicity Assessment at 72 hours in the Leibniz Research Institute for Environmental Medicine (IUF) Neural Progenitor Cell Proliferation Assay (NPC1) (AID 2284332; active = hit-call score of the fitted dose curve at least 0.9, where 1 is the maximum;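 also: rising LDH signal means more cytotoxicity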). An outline of the steps: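 Readout is fluorescence from LDH-dependent resazurin conversion, sampled from culture medium after compound contact lasting 72 h. Each well holds one 0.25-0.35 mm human progenitor sphere kept at 37C, 5% CO2 with EGF and FGF.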

`CCC(C)(C)c1cc(-n2nc3ccccc3n2)c(O)c(C(C)(C)CC)c1`: the result in [1] and in assay [2] was inactive.
Take `[O-][Cl+3]([O-])([O-])O`: the result in assay [3], in assay [4], in assay [5], in [6], in assay [8] and in assay [9] was inactive. Besides, the molecule was classed as inactive in assay [10], in [11], in assay [12], in [13], in assay [14] and in [15]. Moreover, the molecule was called inactive in assay [16], in [17], in assay [18], in assay [19], in assay [20] and in [21]. Moreover, the result in assay [22] and in assay [23] was inactive. Also, the AC50 in assay [7] was 171 nM (active).
